Source: PubChem BioAssay
Hits are enriched below; roughly 18% of the tested compounds scored in any of these assays.
TDP1 cell noCPT: qHTS for Inhibitors of human tyrosyl-DNA phosphodiesterase 1 (TDP1): qHTS in cells in absence of CPT; Potency, µM (highest dose often 46.2 µM), inactives show at the highest dose activity change, negative = growth inhibition, actives largely listed as inhibitors; DT40 Tdp1-/- hTDP1 cells, no CPT, ATP luminescence, 48 h; hit rate 15% among 420,000; note: nearly all actives have a fitted effect of over 55% in size
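DT40 Tdp1-/-;hTDP1 cells, no CPT (DMSO vehicle only), 400 cells/well; compounds pin-transferred; ≥48 hr, 37 °C; CellTiter-Glo 30 min RT dark, luminescence read.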
GCN5L2 inh: blocks human GCN5L2 histone acetyltransferase. Potency, µM (highest dose often 58.9 µM), for the others: at the highest dose activity change, negative = inhibition, usual class: inhibitors. GCN5L2 HAT assay, ThioGlo1 CoA-SH fluorescence. hit rate 0.21% among 390,000
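Enzyme at 20nM final was mixed with library compounds for 15 min at room temperature. Peptide H3(1-25) at 75uM, acetyl-CoA at 70uM and ThioGlo1 at 50uM were then added. Plates were read immediately and after 20 min (Ex340nm/Em540nm).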
TDP1 block: TDP1 (human) enzyme inhibition. Q9NUW8. recombinant TDP1, AlphaScreen DNA substrate cleavage. Potency, µM (highest dose often 130 µM), without a hit: at the highest dose activity change, negative = inhibition, hits mostly inhibitors. hit rate 0.28% among 350,000; note: nearly all actives have a fitted effect of over 40% in size
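Signal: AlphaScreen proximity between streptavidin donor and anti-FITC acceptor beads on intact substrate. Reaction: Tdp1 1 nM, substrate 15 nM final, 5 min RT after 15 min compound preincubation.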
PLK1 PBD block: blocks phosphopeptide binding to human PLK1 polo-box domain | P53350 | Plk1 PBD binding of FITC phosphopeptide, fluorescence polarization | Potency, µM, without a hit: max response, negative = inhibition, usual class: inhibitors | hit rate 2.8% among 360,000; note: series mostly up to about 57 µM; nearly all actives have a fitted effect of over 65% in size
Target sequence (P53350 whole entry, looked up, the tested form may be a part): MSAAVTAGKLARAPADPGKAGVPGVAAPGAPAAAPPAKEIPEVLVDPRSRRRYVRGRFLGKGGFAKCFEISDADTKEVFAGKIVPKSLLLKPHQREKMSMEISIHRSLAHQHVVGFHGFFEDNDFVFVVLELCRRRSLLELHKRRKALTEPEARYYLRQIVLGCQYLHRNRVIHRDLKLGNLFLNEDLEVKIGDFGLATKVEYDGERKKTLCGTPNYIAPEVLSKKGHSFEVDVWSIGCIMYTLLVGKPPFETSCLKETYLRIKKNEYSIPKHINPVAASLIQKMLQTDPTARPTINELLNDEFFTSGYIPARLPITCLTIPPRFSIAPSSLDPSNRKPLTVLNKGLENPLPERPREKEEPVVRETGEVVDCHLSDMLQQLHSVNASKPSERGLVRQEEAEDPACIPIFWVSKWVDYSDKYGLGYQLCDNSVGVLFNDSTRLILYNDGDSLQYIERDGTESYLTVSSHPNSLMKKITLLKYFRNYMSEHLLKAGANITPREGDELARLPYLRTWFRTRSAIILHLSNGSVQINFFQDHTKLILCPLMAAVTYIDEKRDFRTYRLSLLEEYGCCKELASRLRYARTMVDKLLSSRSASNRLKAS
VDR inhibitor: inhibitors of human vitamin D receptor. P11473. hit rate 0.93% among 400,000. AID 504847. VDR-SRC2-3 peptide fluorescence polarization, 2 h. Potency, µM, without a hit: max response, negative = inhibition, most hits filed as inhibitors
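The screen uses fluorescence polarization to detect compounds that interfere with recruitment of the SRC2-3 coactivator peptide to VDR; plates are read after 2 h at room temperature.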
DT40 TDP1 CPT: DT40-hTDP1 cell growth loss with CPT; chicken DT40 Tdp1-/-;hTDP1 cells + 20 nM CPT, ATP luminescence, 48 h; AID 686979; hit rate 12% among 420,000; Potency, µM (series often up to 46.2 µM), without a hit: top-dose activity change, negative = growth inhibition, actives largely listed as inhibitors; note: nearly all actives have a fitted effect of over 55% in size
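Chicken DT40 Tdp1-/- cells stably complemented with human TDP1 were seeded at 400 cells/well in medium containing 20 nM camptothecin, exposed to pin-transferred compounds, and grown at 37 °C for at least 48 hr. Viability was read as ATP luminescence.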
An asterisk follows results filed as active; u = inconclusive; x = no result shown; [ ] = another dose, or the depositor's remark. Calls come from the whole dose curve; as a rule, active = well fitted curve in the direction sought with a large enough effect; inconclusive = small, poorly fitted or top-dose-only effect, or another doubt; inactive = no such curve, though single readings can be large; an effect the other way counts as inactive or inconclusive. % is set by controls: 0 for no effect and ±100 for the full control effect; potency is the fitted concentration of half-maximal effect.

SMILES | TDP1 cell noCPT | GCN5L2 inh | TDP1 block | PLK1 PBD block | VDR inhibitor | DT40 TDP1 CPT
Cc1cccc(NC(=S)N=Nc2c(O)[nH]c3ccccc23)c1 | 4.6µM* | -6% | 9% | -7% | -2% | 3.3µM*
CCOC(=O)Cc1ccc(NC(=O)N2CC(CC)Oc3ccccc32)cc1 (centres undefined) | u | -9% | 3% | x | 14% | 16µM*
CC(C)C[C@H]1CN(CCCC[C@H]2CNC(=O)C(=O)N2CCC2CCCCC2)C(=O)C(=O)N1CCc1ccccc1 | 18µM* | x | x | -10% | x | u
C/C(=N\NC(=O)Cc1ccc(F)cc1)c1ccc(O)cc1 | u | -10% | 5% | 0% | -16% | -27%
CCCN(CCC)C(=S)NC(=O)c1ccc(Cl)cc1Cl | u | -8% | 5% | -4% | -13% | 18µM*
CN(C)c1nc(OCCNC(=O)COc2ccc(Cl)cc2Cl)nc(N(C)C)n1 | 8.2µM* | -5% | 5% | 2% | -3% | 7.3µM*
COc1cccc(Cn2cnc3c(NS(=O)(=O)c4cccc(Cl)c4Cl)c(C)c(C)cc32)c1 | 23µM* | -3% | 3% | -5% | 18% | 21µM*
CN1CCN(c2ccccc2NC(=O)c2ccc(N3CCCC3)c([N+](=O)[O-])c2)CC1 | u | -9% | 5% | -7% | -13% | u
COC(=O)c1ccccc1C(=O)N1CCOc2ccc(CN3CCN(c4ccccn4)CC3)cc2C1 | -11% | x | x | x | x | 2%[9.04 µM]
Cc1cc([N+](=O)[O-])nn1CC(=O)NCc1ccc(Cl)cc1 | -21% | 2% | x | 4% | -2% | -15%
O=C(O)c1ccc(NC(=S)NC(=O)c2ccc(-c3ccc(Br)cc3)o2)cc1 | 4% | 2% | 14µM* | u | u | 12%
Nc1c(C(=O)NCc2cccs2)nnn1CC(=O)Nc1cccc(F)c1 | -7% | -1% | 2% | x | -1% | 2%
O=C(CNC(=O)C1CCCCC1)NCc1ccco1 | -7% | -4% | -6% | -12% | 0% | 10%
CCCCn1c2c(c3ccccc31)CCc1nonc1-2 | u | -19% | 5% | 1% | u | -29%
CC(C)CC(=O)N1CCN(C(=O)CCC2CCCC2)CC1 | u | -4% | 1% | 27µM* | -10% | u
CC(NC(=O)c1nn(C)c2c1CSc1ccccc1-2)c1ccccc1 (centres undefined) | u | -3% | -6% | x | 12% | u
CN(C)S(=O)(=O)c1ccc2nnn(O)c2c1 | u | -4% | 0% | 11µM* | 79µM* | u
C(=N\c1ncnc2sccc12)/NOCc1ccccc1 | 9.2µM* | -20% | 2% | 1% | 22% | 23µM*
CC(C)(C)c1ccc(OCC(=O)N/N=C/c2cc(Br)ccc2OC(=O)c2ccco2)cc1 | 4.1µM* | 2% | 4% | -7% | -18% | 4.6µM*
C[C@@H](C(=O)Nc1ccc2ccccc2c1)[C@H]1C[C@]1(C)[C@H](NC(=O)c1cnccn1)c1ccccc1 | u | -4% | 0% | 5% | -14% | u
CC1(C(=O)O)CCC2(C)CCC3(C)C(=CC(=O)C4C5(C)CCC(=O)C(C)(C)C5CCC43C)C2C1 (centres undefined) | -16% | x | x | -11% | x | -14%
CCOC(=O)c1ccc2c(c1)N(Cc1cccc([N+](=O)[O-])c1)C(=O)c1ccccc1S2 | x | 11% | 7% | x | 8% | x
CCc1sc(C(=O)Nc2nc(-c3ccccn3)cs2)cc1C | 4.1µM* | -10% | 4% | u | 22% | 2.9µM*
Cc1oc2ccc(O)c(CN3CCCCCC3)c2c1C(=O)Nc1cccc(C(F)(F)F)c1 | 5.2µM* | -3% | 1% | x | 12% | 3.7µM*
CCc1c2c(nc3ccc(OC)cc13)OC(C)C2 (centres undefined) | x | x | 3% | x | x | x
SMILES | TDP1 cell noCPT | GCN5L2 inh | TDP1 block | PLK1 PBD block | VDR inhibitor | DT40 TDP1 CPT
CC(C)C[C@H](NC(=O)c1[nH]cnc1C(=O)N[C@@H](C)C(=O)OCc1ccccc1)C(=O)OC(C)(C)C | u | u | x | -9% | 9% | u
Cc1cccc(NC(=O)C(Cc2ccccc2)c2nn[nH]n2)c1C (centres undefined) | -1% | -2% | x | 0% | 5% | 6%
Cc1ccc2[nH]c(CNC(=O)c3ccc(F)cc3)cc2c1 | 2% | -18% | 4% | -3% | -9% | 1%
CCC1CN(CCNC(=O)c2ccc(N3CCOCC3)cc2)Cc2cc(OC)ccc2O1 (centres undefined) | -29% | x | x | x | x | -16%
CC(C)N(Cc1ccccc1)C(=O)C1CCCN(c2ncnc3onc(-c4ccc(F)cc4)c23)C1 (centres undefined) | 5.2µM* | 2% | 6% | x | 12% | 7.3µM*
CCC(=O)N1c2ccc(S(=O)(=O)CCC(=O)NCc3ccc4c(c3)OCO4)cc2CC1C (centres undefined) | u | -17% | 4% | 24µM* | u | -30%
CN(C(=O)CSc1nc2ccccc2o1)C1CCCCC1 | 29µM* | -18% | 0% | -6% | 12% | u
Cc1ccc2nc(-c3ccco3)c(Cc3ccccc3)n2c1 | u | x | x | -14% | x | u
O=C(NCc1ccccc1OC(F)(F)F)C1CCC(=O)N(CCc2ccccn2)C1 (centres undefined) | 6% | x | x | 2% | -22% | 10%
Cc1cccc(NC(=S)NC2CC3CCCC(C2)N3Cc2cccs2)c1 (centres undefined) | 23µM* | 1% | 1% | -10% | -15% | 23µM*
COC(=O)[C@]1(C)N[C@H](CN(C)S(=O)(=O)c2ccccc2)[C@@H]2C(=O)N(Cc3ccccc3)C(=O)[C@@H]21 | 8% | -6% | 0% | -11% | 1% | 11%
O=C(NCCc1c[nH]c2ccccc12)C1CCC(=O)N(CCc2cccc(F)c2)C1 (centres undefined) | 8.2µM* | 0% | x | -17% | -2% | u
Cc1cc(=O)oc2cc(OCC(=O)N/N=C/c3ccccc3O)ccc12 | -32% | -2% | 8%[0.0935 µM] | -13% | 9% | -5%
Cc1cc([N+](=O)[O-])ccc1NCc1ccco1 | 11% | 2% | 9% | -7% | -2% | -2%
CCOC(=O)c1ccc(NC(C)=O)c([N+](=O)[O-])c1 | -100% | -4% | 5% | 7% | 14% | 26µM*
CN1C(=O)C(O)(C2OC(C)(C)CCC2=O)c2ccccc21 (centres undefined) | 6.5µM* | -5%[0.501 µM] | -1% | -2% | 5% | 8.2µM*
COC(=O)c1ccc(NC(=O)CSc2nc(=O)n3cccc(C)c3n2)cc1 | u | -4% | 12% | -8% | -7% | 18µM*
